From PubChem
An excerpt weighted towards active compounds, which were near 4.5% of everything screened.
hgDAF12 agonist – H. glycines DAF-12 receptor agonists, primary screen, cell-based, luminescence, HEK293, GAL4 fusion, UAS-luciferase; activation, % at 6.8 µM; Nuclear hormone receptor DAF-12 (Heterodera glycines), GAL4 fusion; HEK293 GAL4-hgDAF12 UAS-luciferase reporter, agonist luminescence; normalized to butyrate control; actives 1.8% (n = 370,000);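 active = activation above a cutoff set at the mean of all screened compounds plus 3 SD, cut at about 10% in these data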;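 note: 0% = DMSO wells and 100% = sodium butyrate wells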
DAX1 inh-1 – DAX1 (NR0B1) inhibitors, primary screen, cell-based, HEK293, Gal4-DAX1, luciferase luminescence | Nuclear receptor subfamily 0 group B member 1 (Homo sapiens), P51843 | HEK293 Gal4-DAX1 luciferase reporter | inhibition, % at 6.75 µM | actives 0.99% (n = 340,000);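 active = inhibition above the mean over all tested compounds plus 3 SD, cut at about 4.2% in these data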;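 note: 0% = DAX1-transfected cells with DMSO and 100% = empty-vector control cells with DMSO; inhibition shows as a rise in luminescence from relieved DAX1 repression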
Target sequence (P51843 207-470 limits assumed): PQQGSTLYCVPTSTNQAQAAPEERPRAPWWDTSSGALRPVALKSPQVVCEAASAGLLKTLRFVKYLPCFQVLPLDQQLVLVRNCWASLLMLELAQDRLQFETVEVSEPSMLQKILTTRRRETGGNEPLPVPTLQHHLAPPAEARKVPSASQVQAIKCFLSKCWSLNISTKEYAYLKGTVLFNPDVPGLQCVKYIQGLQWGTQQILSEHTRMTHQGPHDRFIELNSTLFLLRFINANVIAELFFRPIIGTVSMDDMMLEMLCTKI
hcDAF12 agonist – H. contortus DAF-12 nuclear receptor activators, primary screen, cell-based, luminescence, HEK293, lit1-tk-luc reporter. HEK293 hcDAF-12 lit1-tk-luc reporter; 0% DMSO, 100% Δ7-dafachronic acid. activation, % at 6.8 µM. actives 1.4% (n = 370,000). AID 652067, 2013;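 active = activation above the mean of all tested compounds plus 3 SD, cut at about 5.5% in these data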;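 note: 100% = response to 3 µM Δ7-dafachronic acid high control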
GAA850 FXN act – FXN promoter activators, primary screen, cell-based, luciferase luminescence, HEK293 lucGAA850 | HEK293 lucGAA850 FXN promoter luciferase reporter, 24 h; percent of 10 µM SAHA response | activation, % at 6 µM | actives 0.56% (n = 360,000) | AID 540364, 2011;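 active = activation above the average of all compounds screened plus 3 SD, cutoff fixed separately per campaign, cut at about 7.5% in these data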;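 note: 0% = DMSO wells and 100% = 10 µM SAHA wells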
DAX1 inh-2 – DAX1 (NR0B1) inhibitors on StAR promoter, primary screen, cell-based, luminescence, SF-1 (NR5A1), full-length DAX-1 | HEK293T StAR-luciferase reporter, SF-1/DAX-1 repression relief | inhibition, % at 6.8 µM | actives 1.1% (n = 370,000) | AID 652010, 2013;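 active = inhibition above the mean over all tested compounds plus 3 SD, cut at about 3.6% in these data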;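 note: 0% = DAX-1 cells with DMSO and 100% = cells lacking DAX-1 with DMSO; higher inhibition means more luminescence from relief of DAX-1 repression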
ssDAF-12 act – S. stercoralis DAF-12 nuclear receptor activators, primary screen, cell-based, luminescence, HEK293, GRIP1 co-expression, lit1-tk-luc. actives 1% (n = 370,000). Nuclear hormone receptor DAF-12 (Strongyloides stercoralis). AID 652126, 2013. activation, % at 6.8 µM. HEK293 ssDAF-12/GRIP1 lit1-tk-luc reporter; % of 3 µM dafachronic acid response;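 active = activation above the mean over all tested compounds plus 3 SD, cut at about 0.9% in these data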;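 note: 0% = DMSO-only wells and 100% = 3 µM delta7-dafachronic acid wells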
hgDAF12 conf – H. glycines DAF-12 receptor agonists, confirmation, cell-based, luminescence, HEK293, GAL4-LBD fusion; shares compounds with hgDAF12 agonist; HEK293 GAL4-hgDAF12 luciferase reporter, agonist mode; percent of butyrate response; activation, % at 6.8 µM; actives 80% (n = 3,300); AID 743050, 2013;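 active = mean activation over triplicate wells above the hit cutoff derived from the earlier primary screen, cut at about 11% in these data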;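 note: 0% = DMSO low control and 100% = 2 mM sodium butyrate high control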
LXR ag 2 – LXR agonists, Gal4 luciferase reporter, confirmation, counter-screen for hgDAF-12 agonist project, cell-based, luminescence, HEK293, H. glycines campaign; activation, % at 6.8 µM; 24 h; shares compounds with hgDAF12 agonist; 3,300 tested, under 10 active;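 active = mean activation of the triplicate above a set limit carried over from the primary screen, none filed active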
Starred values were filed as active, the others as inactive; . = no result shown.

SMILES	hgDAF12 agonist	DAX1 inh-1	hcDAF12 agonist	GAA850 FXN act	DAX1 inh-2	ssDAF-12 act	hgDAF12 conf	LXR ag 2
O=C(C(=O)N1CCC(CNS(=O)(=O)c2ccccc2OC(F)(F)F)CC1)c1cccs1	1	.	-1	.	0	-1	.	.
Cc1nc2cc(NCc3ccc(Cl)cc3)ccc2n1C	14*	4.7*	4	3	4	1.6*	14*	1
C/C(=N/NC(=O)c1ccccn1)c1ccncc1	14*	2	5	2	2	1	9	0
CC(C)C(=O)Nc1nc2cc3c(cc2s1)OCCO3	13*	-3	4	2	1	-1	7	1
C(=N\N=C\c1cccs1)/c1cccs1	14*	2	5	2	3.9*	-1	15*	1
O=C(N/N=C/C(Br)=C/c1ccccc1)c1cccs1	24*	4.5*	3	6	3	1	15*	1
COc1cc(OC)cc(C(=O)Nc2ccc(N3CCN(C(=O)c4cccs4)CC3)cc2)c1	-2	-2	-6	-4	-5	-1	.	.
Cc1occc1C(=O)Nc1ccc2c(c1)CCC2	15*	1	3	1	3.9*	1	15*	1
CCN(CC)c1ccc(N=Nc2ncn[nH]2)cc1	15*	.	4	6	2	0	10	0
CCOC=C1SC(=S)N(c2ccccc2OC)C1=O	5	0	1	-2	1	0	.	.
CC(C)n1c2ccccc2c2nnc(SCC(=O)Nc3ccccc3C(=O)O)nc21	-2	-1	-1	2	0	-1	.	.
O=C(CNC(=O)Cc1ccccc1)N=Nc1c(O)[nH]c2ccccc12	2	0	1	0	0	0	.	.
CC(=O)N1CCc2cc(N=NC3=C(O)CCCC3=O)ccc21	15*	4	4	2	2	-1	16*	0
CC(C)(C)c1ccc(C(=O)Nc2cccc([N+](=O)[O-])c2)cc1	14*	2	3	5	3	0	14*	0
COc1cccc(Cn2cc(COC(=O)N(C)Cc3ccccc3)nn2)c1	-1	.	-2	.	-1	-1	.	.
CCOc1ccc(/C=C/c2nc(C#N)c(NCCCOC)o2)cc1	-1	-2	-3	-2	-1	-2	.	.
CCN(CC)C(=O)C1CCCN(Cc2ccc3ccccc3c2)C1 (configuration not stated)	0	0	0	0	-1	-1	.	.
COc1ccccc1NS(=O)(=O)c1cc(NC(=O)c2ccccc2C)ccc1N1CCOCC1	0	0	0	-2	-1	-2	.	.
COc1ccc(/C=C/C(=O)NC(=S)Nc2ccccc2)cc1OC	-1	0	-2	-1	0	-1	.	.
O=C(CSc1ncn(-c2ccccc2)n1)Nc1ccc2c(c1)OCCO2	2	1	1	-2	0	0	.	.
CCCSc1nsc(NC(=O)CC)n1	17*	1	4	6	3	-1	11*	1
